Laboratory results as given in PubChem BioAssay AID1508600 (Functional Genomics Laboratory (NCATS/FGL), 2020).
In all, about 53,000 sequences went through this assay and about 3,700 (7%) were called active. This is one part of a sample in which actives are shown more often than they occur. Unmarked numbers belong to inactive results.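 Rule for the calls: active = gene knockdowns whose robust z-score for IL-1 alpha signal is at least 2 or at most -2, so actives lie on both sides; inactive = the rest.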

experiment: Components of the Cytosolic LPS Sensing Pathway: Gene Identification via Genome-wide siRNA Screen; settings: RAW264.7 macrophages, IL-1a HTRF, actives lie on both sides, screened at 100 nM (by protocol), cells primed 5 h with Pam3CSK4 first;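 note: robust z of the log signal after scaling to non-targeting control siRNA wells of the plate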
Outline: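 Read-out: IL-1a HTRF on supernatant, divided by plate negative-control median ×100, log-transformed and converted to robust z-score. Cells were RAW264.7 given 100 nM siRNA, Pam3CSK4-primed 5 hours, then LipidA-transfected 24 hour.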

Sequence | z-score
GGCUCAGAAACAACAGGCUTT against Sh2d3c | -1.19
GGAUCCUGCAUCUUAUAGUTT against Tcstv3 | 0.468
GGAUUUGUUGGAAAUUGGATT against Anks1b | 0.132
GGCGAGAAAUUCUUCACAUTT against Plxna3 | -1.51
GGGCUCCUGGUUUAGUAAUTT against Zfp59 | 1.04
GCAGUAAAAUGACAUUUGGTT against Dennd6b | 0.694
GGGUUUUAUGACCUUCAAGTT against Zkscan14 | 0.655
GGAUAUUGCCAGUAAUUAATT against Kif21a | 0.212
GGUGGUGAUAAGCUUCCUCTT against Olfr1417 | -1.87
CCUGAUAUUCAUGACCAAATT against Wasf2 | -0.0177
GGUGAACCUGGAAGAACUATT against Manea | 1.64
CGCAGUCAAAUUUGAAAGUTT against Car5b | 0.775
CCUACCAGUUCCUAUUUAGTT against Alas2 | 0.452
GGACAUUGUUGUCCAAACUTT against Sptb | -2.24 (active)
GCUUCAGACGUAAUUUACUTT against Morc1 | 0.751
GACAAGGUGCCAUACCAUUTT against Olfr351 | -0.373
GGAUGACCAAGAAUGGGAATT against Dap | 0.341
CGAUGGCUUGGUUCCAUUUTT against Tcaf3 | -0.0976
GCUCUACUGCUUCCUUGUUTT against Olfr229 | -0.338
GCGUAGGUCAUCCUUGUAATT against Samd4 | -2.22 (active)
GCAACCUGCAGGCAGUAACTT against Nolc1 | 0.207
GGCCAGUCAAGGUUGGAUUTT against Gpr152 | -0.32

Sequence | z-score
CCGGGUAGUGAGUAAGCUUTT against Neu2 | -3.51 (active)
GCGAGAGUUUUUCUUCAACTT against Hoxc11 | 0.385
GCAAUGAGUACUAUCAUACTT against Gnal | -2.71 (active)
UGGGAAGGUGCUCACUGAGTT against Dnph1 | -2.53 (active)
CCACUAUGUUCUGUGGCAATT against Olfr736 | -2.33 (active)
GGGAAAUGACCUUCAUUGGTT against Rbl2 | 1.05
GGCAGUUCUUAAGUAAUCATT against Fem1al | 0.924
CGCAAGUAUUUCCACCAUATT against Clk4 | -0.41
GCUAAUCACCAAAGCUGAGTT against Larp7 | 0.546
GCUGAAAGAUUUACUGCCCTT against Bhlhe41 | 2.95 (active)
GGACUUAUGAGCAAAUAAATT against Rprd1a | 0.494
GCUCCAGCUUGCACUCUUGTT against Trp53i13 | 1.36
GGAGGAAGAAACAACAAUGTT against Calhm5 | 0.76
GCUUGGUGGGUUUGUUGAUTT against Slc28a1 | -0.113
GCUUGUUAAAAUUGGAAAGTT against Kif11 | -1.47
CCUUGGACUUGAGUUCCAATT against Ssu2 | 1.58
GCCCUACUAAGUCAAUUAATT against 1700055D18Rik | 0.248
CCAUAUUUGAAGAAGUCCATT against Espl1 | -0.325
CGCUUUAUUAGAUGGGCUATT against Dlx5 | -2.27 (active)
GGACUGUCAGUACUGUCAATT against Agr3 | 0.445
GCAUUAAAGUAGAAGGUCUTT against Snx31 | 0.812
CCUCAUUCAAGAAACCUCATT against Comtd1 | -1.13

Sequence | z-score
GCAGAGGAUAUAAAACAAGTT against Pde2a | -0.86
GGCCAGAGACAGUUAUCUUTT against Sptssb | 2.43 (active)
GGCUGUCACUUUAUAGGCATT against Wrnip1 | -0.862
GGGAGAAGUAAGUGUUAUCTT against Npy2r | 3.86 (active)
CGAGGGAUAAGAGUCUACGTT against Ubxn11 | 1.45
GGUGAAGAAAGCACUGUUUTT against Olfr980 | 0.0649
GGAACUAUCACGUGUUCUATT against Myo7a | 0.837
GUCUUUGUUCAGGAGGUGATT against Ahnak | 0.0593
GCCAGUCAUCUUUGUAGUCTT against Olfr411 | -0.777
GCUUUGUUGCCCUACUACCTT against Pacrg | -2.26 (active)
GGAACUACAACAGAAACGATT against Cep131 | -1.42
GGUAUUUUGACAGAGUCGATT against Add1 | -1.24
GCGUGUACAAGGCUAUUCATT against Stk4 | 1.19
GGCAGCAAAGUCAAGAUGUTT against Msgn1 | -1.82
GGAAGACGUAUUUGUACACTT against Ybx1 | -0.523
GCUCUAAACAUGAUUCAAGTT against Akap9 | 1.17
GGUCUGCUAUGAAAUUAUGTT against Tmem14c | -0.537
GGUCUCAGACAAAGAUGAATT against Trmt10c | -0.239
GGACAUUGCUGCCUAUAUCTT against Dynll2 | 0.452
GCGAUACCGUGCCAUGUUUTT against Dohh | -1.21
UGCGGUUGAAUUCUCCCAUTT against Fbll1 | -0.525
GGCUAUCUCGUAUUCUGAUTT against Olfr985 | -1.62

Sequence | z-score
GCUAUUGGGACUUAGAACATT against Slc26a9 | 0.191
GCUCAAGUUAAUCUGUUGUTT against Ywhae | 0.962
GUACAAGUGUGGACCCUUATT against Chchd2 | 0.409
GGUACAGUGCAUCGACAUGTT against Eng | 0.879
GCGCUAGAAGGCCAGAUAUTT against Orm3 | -0.155
CGUCUCAACAGAGUUGGAGTT against Prmt2 | 1.94
CCCACUUGUGGCAGUGUACTT against Stub1 | 0.818
GGCCAUGAGGAAAACAAGATT against Coro7 | -1.01
CGAUUACAUCCUUUUUGACTT against Gpn3 | -0.228
GUGAAGAGGAGCAGGACUUTT against Klrc3 | 0.261
GGAUGACUGAAUGAUGGGATT against Tcl1b5 | -2.15 (active)
GGUGAAUUCAACUCUCUAATT against Decr1 | 2.43 (active)
GCUUCGAGUUACAAUGUCATT against Fbxw15 | -0.912
CCUAGAGUCUCAGGACUGUTT against Actrt3 | 0.682
GGGUUGUCCUGAACUUUAATT against Npr1 | 0.236
GGAAAAGGCCAUGAAUAUATT against Mmel1 | 0.176
GGACCAGUUUGAGUAUGAGTT against Tmem11 | -1.58
GCAAAUUCCAGUGAAAGCCTT against Papola | 1.12
GGUCAAUUGUCCAUAUGACTT against Tox3 | -2.24 (active)
GCUUCUAACUCUGUGAGGGTT against Defb29 | -2.8 (active)
GCCCUACCUUGAAUCCCAUTT against Olfr532 | -1.75
CCUACCCAAACCUACUAAATT against Gpt2 | -0.168

Sequence | z-score
GGUUGUGCAACACAGCUCUTT against Olfr218 | -2.31 (active)
GCCAAGCAUAAUCUAAUGATT against Prpf4b | 0.851
UUCACUGUAAGAAUUGUCUTT against Vmn1r93 | -2.11 (active)
CCCAUGAUGCCAUCUUUAATT against 2410002F23Rik | -1.03
GGUGGUGUUAAAAUAUACUTT against Gnl3 | 3.07 (active)
GGGAUCAUUGCUGUCCUCUTT against Adora2b | -1.33
GCGAGUUUUUGGAUGGUAGTT against Slc4a3 | 0.243
GCCUUUCCACCGAUGAAAUTT against Dpyd | -0.473
GCAGAAAUACUGGCGAAUATT against Gm9725 | 0.607
GGAACAAAGAAGUCAAAGATT against Olfr16 | -0.765
GGAUUAGAAUGUCAUGUCUTT against Ddx20 | -1.28
GCCAAACGCAUCAUGGAAATT against Arglu1 | -0.59
GCUAAGCGGAAUGCACUCGTT against Cxcl5 | -2.23 (active)
GCAGAGGCUCGUCCAUAUATT against Dnpep | -0.205
GGUCUCAAGUUUUACAUUCTT against Prss35 | 2.2 (active)
GGAUCCUCUGGUAAAGGGATT against Gng11 | -1.75
GCUCACUAACUUUUACAAGTT against Fam166c | 0.419
GGAAGGUCAUGUGAAUAUCTT against A930002I21Rik | -1.6
GGUAGGAGGUAUUUCCCACTT against Shisa5 | 0.197
GGUGUCCCUUAAUGUGUCCTT against Heg1 | 0.671
